Source: PubChem
TbREL1 inh: TbREL1 RNA ligase inhibitors, primary screen, biochemical, FRET fluorescence. RNA-editing ligase 1, mitochondrial (Trypanosoma brucei brucei), P86926. TbREL1 RNA ligation. inhibition, % at 9.66 µM. 89,000 compounds, 0.49% hits;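 active means inhibition above the mean inhibition across all screened compounds plus 3 SD, cut at about 11% in these data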;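 further: 0% = plate median of test wells and 100% = NSC42067 control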
Target sequence (P86926 whole entry, looked up): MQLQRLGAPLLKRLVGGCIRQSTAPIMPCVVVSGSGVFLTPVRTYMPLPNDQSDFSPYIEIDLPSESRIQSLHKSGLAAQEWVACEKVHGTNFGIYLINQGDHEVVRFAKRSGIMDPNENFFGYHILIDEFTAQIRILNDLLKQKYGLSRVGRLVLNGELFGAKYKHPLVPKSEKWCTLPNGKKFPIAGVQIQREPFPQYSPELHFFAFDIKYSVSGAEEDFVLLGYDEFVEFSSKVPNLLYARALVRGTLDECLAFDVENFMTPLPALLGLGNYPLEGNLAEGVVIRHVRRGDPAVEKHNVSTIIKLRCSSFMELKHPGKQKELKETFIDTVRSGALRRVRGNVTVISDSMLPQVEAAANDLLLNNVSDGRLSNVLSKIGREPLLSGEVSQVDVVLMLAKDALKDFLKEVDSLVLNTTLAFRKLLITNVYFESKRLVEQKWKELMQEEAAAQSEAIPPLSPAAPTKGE
TbREL1 confirm: TbREL1 RNA ligase inhibitors, confirmation, biochemical, FRET fluorescence, triplicate; shares compounds with TbREL1 inh; TbREL1 RNA ligation; inhibition, % at 9.66 µM; 390 compounds, 37% hits; AID 1117282, 2014;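 active means mean inhibition across replicates above a set limit taken from the earlier primary screen, cut at about 11% in these data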;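 further: 0% = REL1 with substrate and DMSO and 100% = REL1 plus control inhibitor NSC42067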
* hit, by the source's call. The entries come from a sample that favours hits as a whole.

SMILES	TbREL1 inh	others
S=C(NCc1ccccc1)NCc1ccco1	-1
Nc1ccc2cc3ccc(N)cc3nc2c1	31*	TbREL1 confirm=-38
O=C(CSc1nnc(-c2ccco2)c(-c2ccco2)n1)Nc1ccccc1	24*	TbREL1 confirm=8
O=[N+]([O-])c1ccc2[nH]nc(-c3ccccc3)c2c1	4
CC(Sc1nnc(C2CC2)n1C1CC1)C(=O)N(C)C1(C#N)CCCCC1 (configuration not stated)	0
c1ccc(C[C@H]2CNCCN2CCCCC2CCCCC2)cc1	6
CC(C)c1ccc(NC(=O)NCc2ccccn2)cc1	-1
Cc1ccc(SCCC(=O)Nc2c(C)n(C)n(-c3ccccc3)c2=O)cc1	-1
COC(=O)C1=C(C)N(Cc2ccc(C(F)(F)F)cc2)C(=NCc2ccccc2C(F)(F)F)NC1c1ccc(F)cc1 (configuration not stated)	14*	TbREL1 confirm=14*
Nn1c(SCC(=O)Nc2cccc(C(F)(F)F)c2)nncc1=O	5
COc1ccccc1N1CCN(C(=O)c2ccccc2SCC(=O)N2CCCC2)CC1	0
COC(=O)C1=C(C)N(Cc2ccccc2C(F)(F)F)C(=NCC2CC2)NC1c1ccc(F)cc1 (configuration not stated)	12*	TbREL1 confirm=11*
Cc1c(NC(=S)NC(=O)CSc2ccc(Cl)cc2)cccc1C(=O)O	-4
O=C(CN1CCOCC1)Nc1ccc2c(c1)OCCO2	12*	TbREL1 confirm=5
CN(C(=O)c1ccccc1C(=O)OCC(=O)c1ccc(F)cc1)c1ccccc1	-1
CC(C)C[C@H](NC(=O)c1[nH]cnc1C(=O)N[C@@H](Cc1ccccc1)C(=O)OCc1ccccc1)C(=O)OCc1ccccc1	0
Nc1ccc2c(c1)nnn2-c1ccccc1	-1
Cc1cc(C)nc(SCc2cc(=O)c(OC(=O)c3cccc([N+](=O)[O-])c3)co2)n1	-3
Nc1ccc(-c2nc3ccc([N+](=O)[O-])cc3[nH]2)cc1	3
NS(=O)(=O)c1ccc(NC(=O)c2ccc(S(=O)(=O)N3CCOCC3)o2)cc1	-1
CN=c1scc(C)n1/N=C/c1ccc(O)c(O)c1O	28*	TbREL1 confirm=38*
CC1=C(C(=O)N(C(C)C)C(C)C)CC(CC(=O)NCCCN(C)C)C(=O)N1Cc1ccc(C(C)(C)C)cc1 (configuration not stated)	17*	TbREL1 confirm=11
Cc1cccc(C)c1N1C(=O)CC(N2CCN(S(=O)(=O)c3ccccc3F)CC2)C1=O (configuration not stated)	3
O=C(O)c1cc(Sc2ccc(Br)cc2)nc2ccccc12	0
CC(=O)c1ccc(N2CCN(C(=O)C3CCN(C(=O)Nc4ccccc4)CC3)CC2)cc1	1
SMILES	TbREL1 inh	others
Cc1cccc(S(=O)(=O)NC(=O)C2(C)CCN2C(=O)C2(c3ccc(Cl)cc3)CC2)c1 (configuration not stated)	-2
CCNC(=O)CN(c1ccc(CC)cc1)S(C)(=O)=O	-1
COc1ccc(Cn2ccc3ccc(-c4ccc5ccn(C(=O)C6CC6)c5c4)cc32)cc1	-3
O=C(Nc1ccon1)c1ccc(S(=O)(=O)N2CCOCC2)cc1	13*	TbREL1 confirm=5
Cc1oc(-c2ccccc2)nc1C(=O)OCC(=O)NC(C)c1ccccc1 (configuration not stated)	0
COc1cccc(C(=O)Nc2ccccc2F)c1	3
Cc1onc(-c2ccccc2)c1C(=O)NCc1cccc(Cl)c1	-3
CN1CCN(c2ccc(CNC(=O)C3Cc4c(-c5cccc(F)c5)ccnc4O3)cc2)CC1 (configuration not stated)	-2
COc1cc(/C=N/NC(N)=O)ccc1OC(=O)c1ccco1	6
Nc1cc(-c2ccccc2)nn1S(=O)(=O)c1ccc(F)cc1	1
COC(=O)c1ccc(N2C(=O)CC(SCC(=O)Nc3ccc(OC)cc3)C2=O)cc1 (configuration not stated)	13*	TbREL1 confirm=3
Cc1ccc(CNC(=O)O[C@H]2CC[C@@]34CCCN3C(=O)CCC[C@H]4[C@H]2C)cc1	-5
CC(C)(CO)N=C1NS(=O)(=O)c2cc([N+](=O)[O-])ccc21	-1
COC(=O)C1=C(C)N(Cc2ccccc2)C(=O)N[C@H]1c1ccccc1	-1
Cc1ccc(NC(=O)c2cccc(NC(=O)/C=C/c3ccco3)c2)cc1C	-2
COC(=O)C1=C(C)N(CC(C)C)C(=S)NC1c1cccc(F)c1 (configuration not stated)	-5
COc1ccc(C(=O)OCC(=O)Nc2ccc(OC(F)F)cc2)c(OC)c1	-2
CN(C)CCCN(C(=O)c1ccc(S(=O)(=O)N2CCc3ccccc32)cc1)c1nc2ccc(Cl)cc2s1	6
COC(=O)C1=C(C)N(Cc2ccc(Cl)cc2)C(=S)NC1c1ccc(OC)cc1 (configuration not stated)	-3
CCC1Oc2ccccc2N(CC(=O)NCCC2=CCCCC2)C1=O (configuration not stated)	-1
Cc1cc(Cl)c(OCCN2C(=O)NC(C)(C)C2=O)c(Br)c1	-1
CCN(CC)C(=O)CN(c1cc2c(cc1OC)oc1ccccc12)S(=O)(=O)c1ccccc1	0
COCCCNCCCOc1ccc(Cl)cc1Br	11*	TbREL1 confirm=6
CCN1C(=NCC(C)C)N[C@@H](c2cccc(C(F)(F)F)c2)C(C(=O)OC)=C1C	11
CC(=O)c1ccc(NC(=O)CSc2ccc(-c3ccco3)nn2)cc1	-2
SMILES	TbREL1 inh	others
Cc1cc(C)n(CC(=O)NNC(=O)CC(C)c2ccccc2)n1 (configuration not stated)	-1
COc1ccc(-c2nn3c(COc4ccccc4)nnc3s2)cc1OC	0
O=C(COC(=O)Cc1ccc(Br)cc1)NC1CC1	-1
O=Nc1ccc(O)c2ncccc12	10
CCC(C)(C)C1CCC2(CC1)NC(=O)N(CC(=O)N(C)Cc1ccc(OC(F)F)cc1)C2=O (configuration not stated)	4
CCOc1ccc(NS(=O)(=O)c2ccc(C(=O)N3CCCC(C)C3)cc2)cc1 (configuration not stated)	2
Nc1ccc(C(=O)c2cccs2)cc1	0
Nc1scn[n+]1Cc1cccc2cccnc12	2
CC(=O)NS(=O)(=O)c1ccc(NC(=O)/C=C/c2ccco2)cc1	15*	TbREL1 confirm=12*
COc1ccc(Br)cc1CNc1ccc(O)cc1	24*
COC(=O)C1=C(C)N(Cc2cccc(C(F)(F)F)c2)C(=NCc2ccc3c(c2)OCO3)NC1c1ccccc1C(F)(F)F (configuration not stated)	13*	TbREL1 confirm=20*
CCOC(=O)c1sc(=NC(=O)c2ccc(S(=O)(=O)N3CC(C)OC(C)C3)cc2)n(C)c1C (configuration not stated)	-2
